Shown are actives, neighbours in structure and some others; about 19% of the full set was active somewhere.
HT1080-NT tox: kills 2HG-producing HT-1080-NT fibrosarcoma cells | HT-1080-NT fibrosarcoma viability, CellTiter-Glo ATP luminescence, 48 h | Potency, µM (titrated, usually from 46.1 µM), for inactives: at the top dose activity, negative = less viability, usual class: cytotoxic | 360,000 compounds, 1.6% hits | AID 686970;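 also: NT is the 2HG producing partner of a matched IDH1 knockdown line; 0% = DMSO-treated cells and -100% = media-only wells without cells; nearly all actives have a fitted effect of over 55% in size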
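750 cells/well, RPMI + 5% FBS; 2 h settle, compound pin-transfer, 48 h at 37 degrees C. CellTiter-Glo 10 min RT, luminescence. Normalized to DMSO and media-only wells.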
DT40 TDP1 no CPT: qHTS for Inhibitors of human tyrosyl-DNA phosphodiesterase 1 (TDP1): qHTS in cells in absence of CPT | DT40 Tdp1-/- hTDP1 cells, no CPT, ATP luminescence, 48 h | Potency, µM (titrated, usually from 46.2 µM), for inactives: top-dose activity change, negative = growth inhibition, most hits filed as inhibitors | 420,000 compounds, 15% hits; also: nearly all actives have a fitted effect of over 55% in size
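Readout: luminescence from CellTiter-Glo after 30 min in the dark at RT. Cells: DT40 Tdp1-/- with stable hTDP1, 400/well. Exposure: compounds alone, ≥48 hr, 37 °C.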
HT1080 IDH1KD tx: toxicity to HT-1080 IDH1 knockdown cells (counter line); HT-1080 IDH1 knockdown viability, ATP luminescence, 48 h; Potency, µM (highest dose often 46.1 µM), for the others: at the highest dose activity, negative = toxicity, most hits filed as cytotoxic; 360,000 compounds, 2% hits;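 also: 0% = DMSO wells and -100% = cell-free medium wells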
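Knockdown cells (IDH1KD HT-1080) received compounds 2 h after plating at 750 cells/well and were kept 48 h at 37 °C in 5% FBS RPMI. A CellTiter-Glo luminescence read gave % activity for curve fitting.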
KB-V1 cytotox: kills drug-selected multidrug resistant KB-V1 cells | KB-V1 MDR cells viability, CellTiter-Glo, 72 h | Potency, µM (doses to about 46.1 µM), most hits filed as cytotoxic | 400,000 compounds, 3.4% hits | AID 1347076; also: nearly all actives have a fitted effect of over 60% in size
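In this primary screen, KB-V1 cells overexpressing P-gp are incubated with library compounds (lowest to highest concentration) for 72 h at 37 degrees C before a luminescent ATP viability read.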
KB-3-1 tox: KB-3-1 parental cell cytotoxicity; 400,000 compounds, 1.4% hits; Potency, µM (series often up to 46.1 µM), usual class: cytotoxic; KB-3-1 viability, CellTiter-Glo ATP luminescence, 72 h; AID 1347075; also: nearly all actives have a fitted effect of over 60% in size
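72 h, 37 °C compound treatment of KB-3-1 parental cells; CellTiter-Glo added, 10 min, luminescence read. Data corrected against DMSO-only plates and normalized before curve fitting.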
TDP1 cell CPT: DT40-hTDP1 cell growth loss with CPT; chicken DT40 Tdp1-/-;hTDP1 cells + 20 nM CPT, ATP luminescence, 48 h; Potency, µM (top dose mostly 46.2 µM), for inactives: at the top dose activity change, negative = growth inhibition, hits mostly inhibitors; 420,000 compounds, 12% hits; also: nearly all actives have a fitted effect of over 55% in size
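Chicken DT40 Tdp1-/- cells complemented with human TDP1, 400 cells/well, exposed to compounds plus 20 nM camptothecin for at least 48 h at 37 C; viability read as ATP content by CellTiter-Glo luminescence.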
Active calls of the source: *; i = inactive; ? = inconclusive; . = no result shown; [ ] = dose if it differs, or a comment. Calls follow the shape of the dose curve; as a rule, active = well fitted curve in the direction sought with a large enough effect; inconclusive = small, poorly fitted or top-dose-only effect, or another doubt; inactive = no such curve, though single readings can be large; an effect the other way counts as inactive or inconclusive. Unless noted, % is scaled to controls: 0 for no effect and ±100 for the full control effect; potency is read from the fitted curve at half-maximal effect.

SMILES | HT1080-NT tox | DT40 TDP1 no CPT | HT1080 IDH1KD tx | KB-V1 cytotox | KB-3-1 tox | TDP1 cell CPT
O=C(Oc1cccc(Nc2ncnc3ccccc23)c1)c1cccnc1 | -19.8% | -10.4% | -3.0% | i | i | ?
O=S(=O)(NCCc1csc(-c2ccc(F)cc2)n1)c1ccc(F)cc1F | . | 20.6µM* | . | i | ? | 16.4µM*
CCOC(=O)C1C(=O)NC(SC)=C(C#N)C1c1ccccc1F (configuration not stated) | 7.6% | -19.1% | 0.6% | 14.6µM* | i | ?
CCOC(=O)C1C(=O)C=C(c2cccs2)CC1c1ccccc1 (configuration not stated) | 17.9% | 16.4µM* | 14.4% | ? | i | ?
Cc1cc(C)n(CC(=O)NCc2cc(-c3nn(C)c(=O)c4ccccc34)ccc2C)n1 | -4.7% | 16.4µM* | -3.3% | i | i | ?
CN(CC(=O)NC1CCN(Cc2ccccc2)CC1)S(=O)(=O)c1ccc(Br)s1 | -0.8% | ? | 2.0% | ? | 23.1µM* | ?
Cc1ccc(CCNC(=O)CN2C(=O)COc3ccc(S(=O)(=O)N4CCCCC4)cc32)cc1 | -4.2% | -25.0% | -15.2% | i | i | ?
CC1CN(C2=NC(=O)/C(=C/c3ccncc3)S2)CC(C)O1 (configuration not stated) | 11.1% | -13.9% | 0.0% | i | i | -10.4%
Cc1cc(C)nc(N2CCC(C(=O)NCCc3ccc(F)cc3)CC2)n1 | 0.8% | 9.2µM* | 0.4% | 13µM* | i | 16.4µM*
COc1cc2c(cc1N)-c1ccc(N)cc1C2 | ? | -3.8% | 15.3% | i | i | -18.1%
CC(=O)N1c2ccc(S(=O)(=O)N3CCC(C(=O)NCc4ccccc4)CC3)cc2CC1C (configuration not stated) | 0.8% | -18.9% | 4.4% | i | i | ?
CCN(CC)c1ccc(NC(=O)CN2C(=O)c3cccnc3Oc3ccccc32)c(C)c1 | . | 16.4µM* | . | i | i | 16.4µM*
CC(C)N1CC(O)=C(c2nc3ccccc3c(=O)[nH]2)C1=N | 16.7% | ? | -0.6% | i | ? | -10.6%
CCc1cc(-c2n[nH]c(=S)n2-c2ccccc2C)cs1 | 11.2µM* | -28.9% | ? | 18.4µM* | i | -25.2%
O=C(Nc1cccc(S(=O)(=O)N2CCCC2)c1)c1cccnc1 | -0.1% | 0.4% | 4.5% | i | i | -18.3%
Nc1cc(=O)[nH]c(SCC(=O)Nc2ccc(N3CCOCC3)cc2)n1 | 2.0% | -0.5% | 7.5% | i | i | 8.0%
COc1cc(NC(=O)CCn2c(-c3ccccc3)cc(C(C)=O)c2C)cc(OC)c1 | . | 13µM* | . | i | i | ?
CCn1c2ccccc2c2nnc(SCN3C(=O)c4ccccc4C3=O)nc21 | 1.2% | -8.8% | 0.5% | 8.2µM* | ? | 9.1%
CCOc1ccc(Cl)cc1-c1cc(C(=O)Nc2cc(OC)ccc2OC)[nH]n1 | ? | 23.1µM* | 7.1% | i | i | ?
O=C(Nc1nc2ccccc2n1CCN1CCCCC1)C1CCCCC1 | -10.4% | ? | -8.8% | ? | ? | ?
O=C(Nc1ccc(F)cc1)Nc1cc(OCC(F)(F)F)cc(OCC(F)(F)F)c1 | 7.31µM* | 4.61µM* | 8.2µM* | ? | 6.51µM* | 2.59µM*
CCC(C)N1C(=O)S/C(=C/c2ccc(N3CCOCC3)cc2C)C1=O (configuration not stated) | 4.6% | 23.1µM* | -19.3% | i | i | 20.6µM*
COc1cc([N+](=O)[O-])ccc1NC(=O)N1CCC2(CC1)Nc1cc(F)ccc1-n1cccc12 | . | ? | . | i | i | ?
CC(=O)c1cccc(NC(=O)Cn2cnc(S(=O)(=O)N3CCCC3)c2)c1 | 15.8% | 24.8% | 11.1% | i | i | -1.4%
CCCn1c(=O)c2c(C(F)(F)F)cc(-c3ccco3)nc2n(CCC)c1=O | 3.2% | -10.9% | -3.7% | i | i | -32.1%
SMILES | HT1080-NT tox | DT40 TDP1 no CPT | HT1080 IDH1KD tx | KB-V1 cytotox | KB-3-1 tox | TDP1 cell CPT
Cn1nnnc1Sc1ncnc2scc(-c3cccc4ccccc34)c12 | . | . | . | i | 16.4µM* | .
COc1ccc(NC(=O)c2oc3ccccc3c2NC(=O)c2cc3ccccc3o2)cc1 | . | 4.11µM* | . | ? | i | ?
COc1ccc(C2CC(=O)C3=C(C2)Nc2ncnn2C3c2ccccc2)cc1 (configuration not stated) | -7.1% | -23.4% | -1.8%[9.24 µM] | ? | i | 4.8%
COc1ccc(-c2nn(-c3ccccc3)cc2/C=N/O)cc1OC | -10.1% | 25.9µM* | -0.7% | i | i | ?
CCn1cc2nc(SCc3cc(C)ccc3C)n(Cc3ccc(Cl)cc3)c(=O)c2n1 | . | ? | . | i | i | ?
CC(=O)OC1CCC2(C)C3CCC4(C)C(CC5CCCCC54C(C)=O)C3CC(=O)[C@@]2(O)C1 (some centres not stated) | . | ? | . | . | . | 1.4%
CCOc1ccc(NC(=O)CCn2cccn2)cc1 | . | -14.8% | . | i | i | -23.7%
COCc1nnc(NS(=O)(=O)c2c(C)cc(C)cc2C)s1 | -1.1% | 1.0% | 1.2% | i | i | -5.3%
COc1cccc(CNC(=O)c2ccc3nc(CCc4ccccc4)oc3c2)c1OC | . | ? | . | i | i | -23.1%
CCOC(=O)c1c(NC(=O)CN2C(=O)NC3(CCCCC3)C2=O)sc(C)c1-c1ccc(C)cc1 | -2.6% | 20.6µM* | -9.3% | 20.6µM* | ? | 18.4µM*
